Test results taken from PubChem BioAssay (NCI).
Compounds without any hit were thinned out: in the full panel of roughly 83,000, 20% have a hit.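 96-well plates, one dose, 48 hours. Percent growth reported; active if below 10.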 The source made the active and inactive calls.

These compounds were tested on SK-MEL-5 melanoma (assay: NCI-60 one-dose screen, 48 h (100 = growth as untreated, 0 = no growth, -100 = all killed)). Settings: 10 µM unless noted.
Method: Growth inhibition of the SK-MEL-5 human tumor cell line is measured as a screen for anti-cancer activity. Cells are grown in 96 well plates and exposed to the test compound for 48 hours. Compounds are tested at a single concentration, which is 10^-5 M for most compounds. The reported endpoint is percent growth (GI% or GIPRCNT), where numbers from 0 - 100% represent growth inhibition, and numbers from -100% - 0 represent cell death. For example, a value of 40 represents 60% growth inhibition. A value of 0 means no net growth occurred over the course of the experiment. A value of -40 indicates 40% of cells at the beginning of the experiment died by the end of the experiment. A value of -100 means all cells are dead at the end of the experiment.
NCI-60 Human Tumor Cell Lines Screen was performed using the standard one-dose NCI protocol, which is described in more detail at https://dtp.cancer.gov/discovery_development/nci-60/default.htm.
Compounds with GIPRCNT values below 10 were considered active. Activity score was based on GIPRCNT using the following formula: […]
Score is 0 for GIPRCNT values of 100 or above, 50 for GIPRCNT values of 0, and 100 for GIPRCNT values of -100.

Compound	growth
COc1ccc2[nH]cc(-c3nnc(N)nc3-c3cn(C)c4ncc(Br)cc34)c2c1	85.7% (inactive)
CCOP(=O)(OCCCl)c1nc(-c2ccc(C)cc2)oc1NCc1ccccc1 (stereo not given)	84.8% (inactive)
C=C1CC[C@@H]2[C@]3(C)COC(c4cn[nH]c4-c4ccccc4)O[C@@H]3CC[C@@]2(C)[C@@H]1C/C=C1/C(=O)OCC1O (stereo not given in full)	-77.2% (active)
NC(=S)Nc1cccc(NC(N)=S)c1	91.4% (inactive)
CC(=O)Nc1ccc(-c2nc3cc(-c4ccc(O)cc4)ccc3n2C)cc1	78.3% (inactive)
COCOc1ccc2c(=O)c(C)c(C(=O)N[C@@H](Cc3ccccc3)C(O)C(=O)NCCc3ccc(OC)cc3)oc2c1 (stereo not given in full)	99.4% (inactive)
CC12CC[C@@H]3[C@]4(C)COC(c5cn[nH]c5-c5ccc(Br)cc5)O[C@@H]4CC[C@@]3(C)[C@@H]1CC(C1=CCOC1=O)O2 (stereo not given in full)	32.4% (inactive)
CN1CCN(/C(=N\c2sc(-c3ccccc3)nc2-c2ccccc2)c2ccccc2)CC1	75% (inactive)
CC(C)CSc1nc(NCCc2c[nH]c3ccccc23)c(C#N)c(-c2ccc(Cl)cc2)n1	30% (inactive)
COc1ccc(NC(=O)[C@@H](N)Cc2ccccc2)cc1C(=O)Nc1cccc(C2CC(=O)c3c(cc(OC)c(OC)c3OC)O2)c1 (stereo not given in full)	46.5% (inactive)
O=C(COc1ccc2c(c1)CCCC(=O)N2)NCc1ccccc1	82% (inactive)
C#CCOc1ccc(/C=N/Nc2nc(-c3cc4cc(OC)ccc4oc3=O)cs2)cc1OC	39.2% (inactive)
O=C1Nc2cc(Cl)ccc2/C1=C/c1cccc(OCc2ccccn2)c1	6.08% (active)
COc1ccc(-c2nc3ccc(C(=O)NN4C(=O)c5ccc([N+](=O)[O-])cc5C4=O)cc3[nH]2)cc1	83.1% (inactive)
CNC(=O)c1cccc(NC(=O)c2ccc3c(c2)nnn3/C(C#N)=C/c2ccccn2)c1	-13.4% (active)
O=C(NN1C(=O)/C(=C/C=C/c2ccc([N+](=O)[O-])o2)SC1=S)c1ccc(Cl)cc1	-100% (active)
COc1ccc(-c2nc3cc(C)ccc3n2CC(=O)N=Nc2c(O)[nH]c3ccc(Cl)cc23)cc1	-36.2% (active)
S=C(Nc1ccccc1)Nc1ccc(OCc2nc3ccccc3[nH]2)cc1	49.1% (inactive)
CC(=O)OC[C@@]1(C)C2CC[C@]3(C)C(CC=C4C5CC(C)(C)CC[C@]5(C(=O)Nc5ccc(C)cc5)CC[C@]43C)[C@@]2(C)C[C@@H](OC(C)=O)[C@@H]1OC(C)=O (stereo not given in full)	7.75% (active)
COc1ccc2[nH]c(O)c(N=NC(=O)Cn3c(-c4ccccc4)nc4cc(C)ccc43)c2c1	-23.8% (active)

Compound	growth
O=c1oc2ccc(Br)cc2cc1C1=CSc2nc3sc4c(c3c(=O)n2N=C1)CCCC4	96.9% (inactive)
CCCSc1nc(Nc2ccc(S(N)(=O)=O)cc2)c(C#N)c(-c2ccc(Cl)cc2)n1	55.9% (inactive)
C=CC(=O)Nc1ccc(C)c(Oc2ccc(Cl)cc2)c1	53% (inactive)
CC(=O)c1cc(C(=O)c2ccccc2)n2c1ccc1ccccc12	104% (inactive)
O=C(c1ccccc1)c1ccc2nc(-c3cccc(Cl)c3)[nH]c2c1	99.5% (inactive)
COc1ccc(N2N=C(c3ccc4c(c3)OCO4)CC2c2cccc(NC(=O)CCNS(=O)(=O)c3ccc(Cl)cc3)c2)cc1 (stereo not given)	24.2% (inactive)
O=c1[nH]n(C(=S)N/N=C/c2ccccc2Cl)c(=O)c2ccccc12	5.82% (active)
CCOC(=O)C1=C(N)N(c2ccccc2)C2=C(C(=O)CC(C)(C)C2)C1c1ccc(N2CCOCC2)cc1 (stereo not given)	98.7% (inactive)
Cc1occc1C(=O)NN1C(=O)/C(=C/C=C/c2ccc([N+](=O)[O-])o2)SC1=S	-96.7% (active)
O=C(COc1ccc(NC(=O)Nc2ccc(Cl)c(Cl)c2)cc1)N=Nc1c(O)[nH]c2ccc([N+](=O)[O-])cc12	90.7% (inactive)
CC12CC[C@@H]3[C@]4(C)COC(c5c(F)cccc5F)O[C@@H]4CC[C@@]3(C)[C@@H]1CC(C1=CCOC1=O)O2 (stereo not given in full)	47.4% (inactive)
COc1ccc2[nH]cc(-c3cc(N)n4nc(-c5cn(C)c6ccccc56)cc4n3)c2c1	-96.3% (active)
CN(C)CCCNC(=O)c1cc(NC(=O)c2cc(NC(=O)c3ccc(C#Cc4ccccc4)cc3)cn2C)cn1C	-93.7% (active)
COC(=O)/C=C/c1cccc2c1C(=O)NC(C)(c1cc3cc4ccccc4cc3oc1=O)N2 (stereo not given)	79.5% (inactive)
N#Cc1c(-c2cccnc2)cc(-c2ccc3ccccc3c2)[nH]c1=O	78.2% (inactive)
N#Cc1c(-c2ccc(Cl)cc2)nc2n[nH]c(-c3ccc(Cl)cc3)c2c1-c1cccs1	40.8% (inactive)
OCNc1ccc(-n2cnc3cc(-c4ccc(O)cc4)ccc32)cc1C(F)(F)F	3.27% (active)
NS(=O)(=O)c1ccc(NNC(=O)CCC(=O)c2ccccc2)cc1	99.1% (inactive)
C=C1CC[C@@H]2[C@]3(C)COC(c4cn[nH]c4-c4ccc(Br)cc4)O[C@@H]3CC[C@@]2(C)[C@@H]1C/C=C1/C(=O)OCC1O (stereo not given in full)	-97% (active)
COc1cc(CNC(=O)/C=C/c2ccc3c(c2)OCO3)ccc1OCc1cn(-c2ccc([N+](=O)[O-])cc2)nn1	89.3% (inactive)
